# Measurements published in the supplement of paper PMC12636033.
# ± gives the standard deviation of the averaged measurements. Over roughly 33,000 sequences, “E-score (rank enrichment, -0.5 to 0.5)” has its median near -0.0028; the highest 2% begin near 0.23. Only a selection was taken, and the highest values are over-represented in it overall.
# Tested on: 2Sb-muMax20 (muMax20 with two 1,3-bis(methyl)benzene Cys staples, A13C/A17C and Q88C/A92C, C-terminal Lys)
# Assay: PBM 8-mer E-score (E-score (rank enrichment, -0.5 to 0.5)); higher = stronger preferential binding
# Experimental: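 Protein binding microarray (universal PBM chip covering all 10-mers in fixed probe flanks) with chemically synthesized human Max(13-93) bHLH-LZ analogs (not full-length Max) bearing noncanonical residues (hArg, Tha, Aib, Nle at 65) and aromatic Cys staples. Read-out per 8-mer (and its reverse complement): E-score (rank-based enrichment, -0.5 to 0.5) and Z-score of median probe intensity.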
row,Sequence,PBM 8-mer E-score
1,CTTAATAC,0.244 ± 0.042
2,CACCGAGG,-0.221 ± 0.014
3,AGGCAGGC,-0.109 ± 0.057
4,CGAAGCAA,-0.0083 ± 0.02
5,AGATAACG,0.259 ± 0.041
6,ATGTAACA,0.242 ± 0.031
7,GGCAATAC,-0.0237 ± 0.039
8,AGGGTCTC,-0.0134 ± 0.094
9,ATACGTAT,0.407 ± 0.031
10,CATCCCGG,-0.179 ± 0.11
11,ATACACAT,0.244 ± 0.02
12,ACCCTCCT,-0.0718 ± 0.019
13,CCCAGCGA,-0.132 ± 0.046
14,AGGTCCGA,-0.128 ± 0.028
15,CCGCGCGC,0.01 ± 0.0081
16,GTATTAGA,0.201 ± 0.063
17,AGGGGCTC,0.0348 ± 0.035
18,ATATTCAC,0.193 ± 0.047
19,CAATTCCA,0.021 ± 0.024
20,AGTTTATA,0.235 ± 0.044
21,TCACCCGA,-0.0977 ± 0.0029
22,ATCGCTAC,-0.0426 ± 0.015
23,CACGTGGC,0.317 ± 0.015
24,CGTCTCCA,-0.0564 ± 0.02
25,GTGTACAA,0.216 ± 0.039

row,Sequence,PBM 8-mer E-score
1,TCCGAGCA,-0.1624 ± 0.00048
2,AATGAATA,0.156 ± 0.018
3,CTACTAAG,-0.0175 ± 0.014
4,ACATTCCA,-0.0113 ± 0.025
5,GACAGGGA,-0.156 ± 0.072
6,AGCCCCGG,-0.0543 ± 0.054
7,GTAAGGGA,-0.0384 ± 0.016
8,AATGTTGA,0.0172 ± 0.078
9,CTACCCCC,-0.0941 ± 0.072
10,CCCCTCCG,0.00173 ± 0.08
11,GCGTGCAC,0.164 ± 0.039
12,CCTATAGG,0.0292 ± 0.035
13,CGGTGGGA,0.00626 ± 0.078
14,AAAAGTAA,0.0725 ± 0.087
15,ATAATGTG,0.159 ± 0.037
16,AATAAATA,0.0902 ± 0.023
17,TAAGTGTA,-0.00771 ± 0.18
18,AATTGGGC,0.1581 ± 0.00092
19,CCCACTCG,-0.168 ± 0.084
20,GGACAAAA,0.0253 ± 0.017
21,GACGTGAA,-0.272 ± 0.011
22,CATGTGCC,0.161 ± 0.0077
23,CGTGGGCA,0.00349 ± 0.003
24,ATTTGTTG,0.232 ± 0.0078
25,GAAATACA,-0.0423 ± 0.015

row,Sequence,PBM 8-mer E-score
1,TGCGAGCA,0.146 ± 0.052
2,ACGTCTTA,-0.193 ± 0.025
3,CGGGAGGC,-0.24 ± 0.032
4,GTACTAAA,0.0714 ± 0.032
5,CTATGAAA,0.122 ± 0.039
6,ACATGCAT,0.363 ± 0.013
7,AAGGAATC,-0.0571 ± 0.08
8,AGGGGCAA,0.159 ± 0.017
9,GCCCCAAC,0.315 ± 0.0087
10,AGTCGCAT,0.00112 ± 0.0029
11,CCCTACGA,0.232 ± 0.0033
12,CCCCAACC,0.131 ± 0.087
13,CCCCCACG,0.0751 ± 0.11
14,TGTTATAA,0.261 ± 0.021
15,TAAAACAA,-0.00029 ± 0.077
16,GCGGGAAA,0.0716 ± 0.025
17,CAAATTCC,0.117 ± 0.042
18,CATACGTC,-0.00541 ± 0.00038
19,ACATCCTC,0.028 ± 0.067
20,CTGGGGAA,-0.106 ± 0.0058
21,AATGGACA,0.0255 ± 0.059
22,CTCGCCAG,-0.193 ± 0.077
23,GTATGAGA,0.0453 ± 0.12
24,GATAATTA,0.0844 ± 0.0069
25,CATGTAGC,0.084 ± 0.043

row,Sequence,PBM 8-mer E-score
1,GCATTTTA,0.151 ± 0.0045
2,CATTAGTA,0.0235 ± 0.027
3,ACAAAATA,0.193 ± 0.13
4,GTTGATTA,0.259 ± 0.0094
5,CATGGGTA,0.053 ± 0.028
6,GTGATCAA,-0.00195 ± 0.013
7,GCGGGACA,-0.0586 ± 0.068
8,TATTAGAA,0.259 ± 0.036
9,ATGGCGCG,0.0718 ± 0.02
10,ATGAATTC,0.133 ± 0.015
11,ACGTATGA,0.127 ± 0.02
12,ATACTAAA,0.274 ± 0.073
13,ATTGCATA,0.228 ± 0.028
14,AATATTAA,0.335 ± 0.045
15,AAGGGGCT,0.276 ± 0.0072
16,CCCCGCCG,0.161 ± 0.13
17,TAGGGGCA,0.267 ± 0.013
18,CGAGGCCC,-0.00116 ± 0.04
19,ATTGGGTA,0.161 ± 0.015
20,GGGTACAA,0.0409 ± 0.026
21,AAAAATAT,0.16 ± 0.01
22,GTCGCGAA,-0.208 ± 0.09
23,CCGAATTA,-0.0865 ± 0.076
24,AATTTATC,0.18 ± 0.013
25,GGCGGGGA,0.403 ± 0.025

row,Sequence,PBM 8-mer E-score
1,CAAACTAA,0.0893 ± 0.026
2,CCGAGAGC,-0.304 ± 0.02
3,ACCCATAG,0.0412 ± 0.039
4,ACTTTATA,0.232 ± 0.077
5,CTATAGCC,0.0346 ± 0.087
6,CCACGTTC,0.0604 ± 0.011
7,CGTAATAG,0.168 ± 0.063
8,AATGATAA,0.0436 ± 0.05
9,GGGAATAC,0.0722 ± 0.022
10,CATTGGAC,-0.164 ± 0.097
11,GCATAATA,0.195 ± 0.083
12,AATAAAAA,0.187 ± 0.046
13,AAGCCGCC,-0.0339 ± 0.045
14,ATTATATA,0.185 ± 0.047
15,ATCGTAAT,0.246 ± 0.023
16,AGTGGGTG,0.259 ± 0.0086
17,GGACAGAC,-0.211 ± 0.04
18,CTCCCCCA,-0.142 ± 0.09
19,ACCCCATA,0.147 ± 0.013
20,AAAGTTAT,0.0271 ± 0.025
21,AGCTTCTG,-0.127 ± 0.071
22,AACACTAG,0.193 ± 0.0046
23,ACGTGATC,0.187 ± 0.028
24,ATACTTTA,0.254 ± 0.079
25,AATATACT,0.0704 ± 0.03

row,Sequence,PBM 8-mer E-score
1,ATTGTTTG,0.106 ± 0.05
2,CTTAGCTA,-0.0391 ± 0.023
3,ACACGTAT,0.205 ± 0.022
4,CTACTAAC,0.271 ± 0.02
5,ACGTAGGC,-0.161 ± 0.069
6,GCCCCATA,0.356 ± 0.039
7,CATACAAG,0.0617 ± 0.023
8,GAGGTATA,0.144 ± 0.025
9,ACACGAGG,0.0366 ± 0.063
10,CCTCATTA,0.251 ± 0.052
11,GCCACCCC,0.0125 ± 0.1
12,CCACCCAC,0.239 ± 0.045
13,CAAGAAGA,0.0996 ± 0.012
14,TGCATTAA,0.267 ± 0.01
15,ACTTTCTC,0.0106 ± 0.018
16,CGTGGGAC,0.0245 ± 0.068
17,CCGATCAG,-0.247 ± 0.028
18,AATATATT,0.24 ± 0.054
19,ATGTTGAC,0.0701 ± 0.026
20,GGCATCAC,0.0631 ± 0.11
21,ATGGGGAA,0.296 ± 0.074
22,AACCCCAC,0.177 ± 0.082
23,CCAATTGA,0.252 ± 0.0093
24,CAGTCCTC,0.00033 ± 0.011
25,CAAGGAGA,-0.121 ± 0.026

row,Sequence,PBM 8-mer E-score
1,AGAAATAT,0.0844 ± 0.12
2,CCATGCGA,0.0911 ± 0.01
3,CTATCAAG,0.0675 ± 0.11
4,CTCTACTA,0.168 ± 0.024
5,ACTTCACA,0.0282 ± 0.023
6,AAATAGTA,0.175 ± 0.0028
7,ATACACAC,0.0901 ± 0.038
8,ATACAAAT,0.148 ± 0.12
9,ACTGGCAC,-0.112 ± 0.0073
10,GATTCGAC,-0.119 ± 0.031
11,GTGTTTTA,0.098 ± 0.036
12,GAACCTTA,0.14 ± 0.038
13,AACAAATA,0.269 ± 0.024
14,AATAATGC,0.213 ± 0.083
15,AATTCCCA,0.251 ± 0.056
16,CATCTACA,0.137 ± 0.025
17,ATTGAAGG,6e-05 ± 0.019
18,GACGAGGA,-0.0396 ± 0.053
19,GGGCGGAA,0.111 ± 0.07
20,GTCTAGTA,0.247 ± 0.051
21,ATGAACTA,0.27 ± 0.054
22,AACGTGTC,-0.0169 ± 0.047
23,ATGCATCG,0.0238 ± 0.0075
